# Source: the supplement of paper PMC11417369
# ± gives the standard deviation of the averaged measurements. The full ranking holds about 25,000 sequences; the median of “ln(normalized median fluorescence intensity)” is about 8.9, and the highest 2% start at about 10. The sample holds the highest values, similar sequences and a random draw of the others, so the mix is not that of the screen.
# Test system: PfAP2-LT AP2 domain (GST-tagged)
# Test: gcPBM binding intensity (ln(normalized median fluorescence intensity)); higher = stronger DNA binding
# Method in brief: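 Each value is the highest Masliner-normalised natural-log median intensity across replicate spots of either orientation of a probe. The probes were primer-extended double-stranded 36-bp intergenic genomic sequences on an Agilent 4 × 180k array, alongside negative controls, exposed for 1 h to GST-tagged P. falciparum DNA-binding domains expressed in E. coli. Bound protein was picked up with Alexa488 anti-GST antibody and scanned at 488 nm.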
row,Sequence,gcPBM binding intensity (ln)
1,AAAAAAAACGGACACACACACATAAATATATATAAA [CACACA_site4260],9.86 ± 0.34
2,TTAAATAAGTAATTATGTACATATAATATTCTTTAT [XGTACX_site5280],8.6 ± 0.42
3,TGCATATACGCAAGCACACATATATATATATATATA [CACACA_site1069],10.1 ± 0.4
4,ATATTTTGTTATGTAGATGTTGGTAGGAATTTTGGT [CACACA_negctrl_site1104],8.83 ± 0.4
5,TTTTACACTTTTTTTTGTACACACTAAAAAGATTAA [XGTACX_site8407],8.59 ± 0.52
6,ATTATAACACCTCCCCCCCTTTTTTTATGAAGACCA [CACACA_negctrl_site1043],10.1 ± 0.4
7,TCTTTTTAACAAAAAAAAAAAAAAAAAAAAAAATTA [CACACA_negctrl_site1637],7.96 ± 0.43
8,AAAAAAAAAAAAAACACACACACAATAGTATATAAA [CACACA_site957],9.55 ± 0.43
9,CACAGACACGGACACACACACATATATAATATATAT [CACACA_site4495],9.87 ± 0.42
10,ATTTGGCATAGACACACACACACACGCACGCACATA [CACACA_site6424],10.3 ± 0.28
11,TGGTTACTGTCATTAGTTATTTCTTGTTGACAATTA [CACACA_negctrl_site416],8.79 ± 0.41
12,AAAAAAAAAAAAAAAAAAAAAAAAATATATATATAT [CACACA_negctrl_site436],9.25 ± 0.27
13,TAATAATCCACAAGCACACACACACCCATATATATA [CACACA_site1267],9.96 ± 0.13
14,TAAACAAATAAATAAACACACAATATATGTATATAT [CACACA_site3803],9.05 ± 0.38
15,GTTACATACATATACACACACATATATATATATATA [CACACA_site901],10.2 ± 0.17
16,GAATTATATACTTATTGTACAAAAAAAAAAAAAAAA [XGTACX_site3193],8.36 ± 0.4
17,TGTATGTCTTTATTTTGTACACAATATAAAAAATTA [XGTACX_site5441],8.51 ± 0.38
18,ACATAATTAACAAATACACACACACCCACCCACAAA [CACACA_site8069],10.3 ± 0.13
19,TTTTTTCTTTTATGTGAAATGTAATATTGTTATATA [GTGCAC_negctrl_site715],8.51 ± 0.52

row,Sequence,gcPBM binding intensity (ln)
1,AAAAAAAAAAAACACACACACACATAAATATATATA [CACACA_site149],10.1 ± 0.18
2,AATATACAAAATATCACACATATAAAATAATATATA [CACACA_site6067],8.88 ± 0.45
3,ATATTATTTTAAAGTACACACATATATTAATATATA [CACACA_site2315],8.76 ± 0.38
4,AGCACCCACCAACACACACACACACCCACCCACCGA [CACACA_site368],10.22 ± 0.028
5,TTAATGTAGAGAAAATGTACATTTTATTAAAACAAT [XGTACX_site6376],8.76 ± 0.47
6,ATAGCTTTTATTTAAAGTACAAAAAGGATGTTGAAA [XGTACX_site3810],8.46 ± 0.44
7,CACAAACAGACAAACACACACACACGGACATACATA [CACACA_site6350],10.1 ± 0.11
8,TATTTATTTAAAGGCACACATATTTTTATACTTTCT [CACACA_site3163],8.79 ± 0.49
9,TTTTATGTTTTAAAATGTACGTGTCAATGAATAAGT [XGTACX_site6239],8.52 ± 0.42
10,GCTTATTAATATCATACACACATAGATATATTTATA [CACACA_site3104],8.91 ± 0.39
11,TTCAACGTTTTGGAATGTACAGAAAGGTATCCATCA [XGTACX_site179],8.62 ± 0.42
12,TATATATAAAAACACACACACACACCCTATAATTAT [CACACA_site4063],10.18 ± 0.042
13,AATATTTTAATGCACACACACAAAAAAAAAAAAAAA [CACACA_site7374],9.18 ± 0.33
14,ATATATTATATTTAAGTGCATTAATTAAAATGCTTA [GTGCAC_site9403],8.34 ± 0.36
15,AAAAAAAAAAAAAACACACACATACAGACAAAAATG [CACACA_site83],9.7 ± 0.45
16,AAGGATCACAGACAAACACACATATATATATATATA [CACACA_site4469],10.1 ± 0.16
17,TGTGTCAAGTTTAATAAACGCATATAATATATATGA [CACACA_negctrl_site607],8.59 ± 0.41
18,AATATGAATATCTATACACACACATATATATACACA [CACACA_site8459],9.45 ± 0.26
19,TTTTTTTTTTTTTGATGTACTTATTTAATAAGATAT [XGTACX_site376],8.38 ± 0.47

row,Sequence,gcPBM binding intensity (ln)
1,TATATTATTAATTAGGGTACAAAAAAAAAATTTTTT [XGTACX_site7762],8.3 ± 0.48
2,TATATATATATATATGCATGTACATATATTTGTTAT [TGCATGCA_site379],9.99 ± 0.4
3,TTTTATTTATCATACACACACAGAAAAAAAAAAAAA [CACACA_site158],8.89 ± 0.32
4,GTACATATATACATTACACACGGTTTGATTTAAAAA [CACACA_site3379],8.98 ± 0.41
5,AAGAAAATAGGGTTCATAGGATTATACTTTTGGAAT [TGCATGCA_negctrl_site80],8.59 ± 0.54
6,AAAAAAAAAAGACACACACACACAAATACATACACA [CACACA_site6472],10.2 ± 0.042
7,TATTTTTTTTCGTAATGTACATAAAAAATGCAAAAA [XGTACX_site8491],8.27 ± 0.36
8,AGTATATATACACAAGGGGAATACATATACAAAATT [TGCATGCA_negctrl_site244],9.04 ± 0.46
9,CACACTAAAAGACACACACACACACGCATATAAATA [CACACA_site7874],10.3 ± 0.4
10,TGCATATACTCAAGCACACATATATATATATATATA [CACACA_site4733],9.76 ± 0.13
11,TAACCATACATACATACACACACACCCACATATATA [CACACA_site8951],9.95 ± 0.13
12,AGATTATAAAATTCTACACACATATATACCTATATA [CACACA_site5848],9.04 ± 0.42
13,CCTGAACACATACATACACACACACTAATAAAAAAA [CACACA_site8023],9.69 ± 0.46
14,TTTGTTGACGGACACACACACATACAGATATATATA [CACACA_site5292],9.4 ± 0.27
15,AAGTAAAAAAATAGCACACACACAAAAACACAGACA [CACACA_site4839],10.1
16,TTTTTTTTGGAATTCACACAAATATAACATGGGTAT [CACACA_site5185],8.7 ± 0.38
17,ATAAAAAGGAGACACACACACACACGCATATTTATA [CACACA_site6551],10.3 ± 0.26
18,AAAAAAAACAGACACACACACAAATACATACACAAA [CACACA_site705],9.72 ± 0.31
